Measured values taken from PubChem BioAssay (NCATS).
Results filed as inconclusive are left out. Values without a mark were called inactive. Active and inactive are the calls of the source. The call rests on the fitted dose curve; in most records, active means well fitted cell-killing curve with a large enough effect; inconclusive means small, poorly fitted or top-dose-only effect, or effect the other way; inactive means no such curve, though single readings can be large or run the other way.

assay: Viability qHTS for spleen associated tyrosine kinase inhibitor (SYKi) drug resistant MV4-11 cells (AID 1963824); settings: SYKi-resistant MV4-11 viability, CellTiter-Glo, 72 h; series mostly up to 45 µM; viability, % of control: at the top concentration; further: nearly all actives have a fitted effect of over 35% in size
Method in brief: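 SYK inhibitor-resistant MV4-11 AML cells, 500 per well, added to predispensed compounds and incubated 72 hr at 37 C, 5% CO2. Viability measured by CellTiter-Glo luminescence after 10 min at room temperature.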
Potency means the concentration at half of the fitted maximal effect.

SMILES | viability, % of control | Potency
O=C1NC(c2cccc([N+](=O)[O-])c2)=CCN1c1ccccc1O | 61.4% [at 17.3 µM] | –
CC(C)C(=O)OC[C@H]1O[C@@H](n2ccc(N)nc2=O)[C@](C)(F)[C@@H]1OC(=O)C(C)C | 68.8% | –
C=C1C(O)CC2C(C(=O)O)=COC(O[C@@H]3O[C@H](COC(=O)/C=C/c4ccc(O)cc4)[C@@H](O)[C@H](O)[C@H]3O)C12 (some centres undefined) | 111% [at 17.3 µM] | –
C=CC(=O)N1CCN(C(=O)CNc2cc(-c3ccccc3Cl)c(Cl)cc2OC)CC1 | – | 11.6 µM (active)
CC(=O)NC(Cc1ccccc1)C(=O)NC(C(=O)O)C(C)C (centres undefined) | 74.4% | –
C=C1CN(Cc2ccc(C(=O)Nc3ccccc3N)cc2)C(=O)c2ccccc21 | – | 0.517 µM (active)
CC(C)CC(c1c(O)c(C=O)c(O)c(C=O)c1O)C1CCC(C)(O)C2CC(C(C)(C)O)CCC12C (centres undefined) | 70.7% [at 17.3 µM] | –
C/C(=C/CO)CC[C@H]1[C@]2(C)C[C@H](O)CC(C)(C)[C@H]2CC[C@]1(C)O | 101% | –
CC1CCC/C=C/C(=O)c2c(O)cc(O)cc2CC(=O)O1 (centres undefined) | – | 2.06 µM (active)
CC1(C=O)CC[C@]2(C(=O)O[C@@H]3O[C@H](CO)[C@@H](O)[C@H](O)[C@H]3O)CC[C@]3(C)C(=CCC4[C@@]5(C)C[C@H](O)[C@H](O[C@@H]6OC[C@@H](O)[C@H](O)[C@H]6O)[C@@](C)(CO)C5CC[C@]43C)C2C1 (some centres undefined) | 103% [at 9.25 µM] | –
CC1=C(CCC(C)O[C@@H]2O[C@H](CO)[C@@H](O)[C@H](O)[C@H]2O)C(C)(C)CC(O)C1 (some centres undefined) | 102% | –
C[C@H](O)[C@H](O)/C=C/c1cccc(O)c1CO | – | 0.0092 µM (active)
CCC(=O)c1cc(-c2ccc(Cl)cc2)n(-c2ccc(S(N)(=O)=O)cc2)c1C | – | 16.4 µM (active)
CC(=O)c1ccc2c(c1)C(O)C(C(C)(C)O)O2 (centres undefined) | 93.2% | –
C=C[C@H]1C(O[C@@H]2O[C@H](CO)[C@@H](O)[C@H](O)[C@H]2O)OC=C2C(=O)N3CCc4c([nH]c5ccccc45)[C@H]3C[C@H]21 (some centres undefined) | 92.1% [at 17.3 µM] | –
CCOc1ccc(CCNC(=O)c2cc3sc(Cl)cc3n2C)cc1OCC | – | 1.64 µM (active)
O=C(/C=C/c1ccc(O)c(O)c1)O[C@@H]1[C@@H](O)[C@H](OC2CCCCC2O)O[C@H](CO)[C@H]1O (some centres undefined) | 104% [at 17.3 µM] | –
CC[C@H](C)[C@H](NC(=O)[C@H](Cc1ccc(O)cc1)NC(=O)[C@@H](N)C(C)C)C(=O)N[C@@H](Cc1cnc[nH]1)C(=O)N1CCC[C@H]1C(=O)N[C@@H](Cc1ccccc1)C(=O)O | 102% [at 4.97 µM] | –
CC(=O)N[C@@H](CCCCN)C(=O)N(C)[C@@H](CC(C)C)C(=O)N[C@H](C(=O)N(C)[C@@H](Cc1ccccc1)C(=O)N[C@H](Cc1ccccc1)C(N)=O)C(C)C | 103% [at 4.97 µM] | –
CC1(CCC(=O)O)C(=O)C=CC23CC4CC(OC4(C)C2O)C13 (centres undefined) | 69.4% | –

SMILES | viability, % of control | Potency
CC(C)=CCC(O)/C(C)=C/CO[C@@H]1O[C@H](CO)[C@@H](O)[C@H](O)[C@H]1O (some centres undefined) | 91.2% | –
CC(C)CC(=O)O[C@@H]1OC=C(CO[C@@H]2O[C@H](CO)[C@@H](O)[C@H](O)[C@H]2O)[C@H]2[C@@H]3O[C@H]3[C@@](O)(CO)[C@@H]12 | 105% [at 17.3 µM] | –
N#C/C(=C1/SC[C@@H](c2ccc(Cl)cc2Cl)S1)n1ccnc1 | – | 13.3 µM (active)
COc1c(Nc2ncc(Cl)c(N[C@H]3[C@@H](C(N)=O)[C@@H]4C=C[C@H]3C4)n2)ccc2c1CC[C@@H](N1CCOCC1)CC2 | – | 0.291 µM (active)
NC(=O)[C@H](Cc1ccccc1)NC(=O)[C@H](CCCN=C(N)N)NC(=O)C12CC3CC(CC(C3)C1)C2 | 78% [at 9.25 µM] | –
Cc1ccc2c(c1)C=Cc1cc(C)ccc1C2c1cn(Cc2ccc(C(=O)Nc3nn[nH]n3)o2)c(=O)[nH]c1=S | 94.4% | –
C=C1C(O)C(O)C2(CC3C(C)=CCC4C(C)(C(=O)O)CCCC34C)OC2C1O (centres undefined) | 88.3% | –
CC1=CC(=O)CC(C)(CO)C1(O)/C=C/C(C)O[C@@H]1O[C@H](CO)[C@@H](O)[C@H](O)[C@H]1O (some centres undefined) | 103% [at 17.3 µM] | –
CC1(C)CC[C@]2(C(=O)O[C@@H]3O[C@H](CO)[C@@H](O)[C@H](O)[C@H]3O)CC[C@]3(C)C(=CCC4[C@@]5(C)C[C@H](O)[C@H](O[C@@H]6OC[C@@H](O)[C@H](O)[C@H]6O)[C@@](C)(CO)C5CC[C@]43C)C2C1 (some centres undefined) | 109% [at 9.25 µM] | –
O=C(OCc1ccccc1O[C@@H]1O[C@H](CO)[C@@H](O)[C@H](O)[C@H]1O)C1(O)C=CCCC1O (some centres undefined) | 83.7% [at 17.3 µM] | –
CC/C=C\CCO[C@@H]1O[C@H](CO)[C@@H](O)[C@H](O)[C@H]1O | 95.3% | –
CCOC(=O)[C@H](CCc1ccccc1)N[C@@H](C)C(=O)N1C2CCCCC2C[C@H]1C(=O)O (some centres undefined) | – | 6.51 µM (active)
COc1cc(C2Oc3c(OC)cc(/C=C/C(=O)OC4CC(O)(C(=O)O)CC(O)C4O)cc3C2CO)ccc1O (centres undefined) | 103% [at 17.3 µM] | –
CCN(Cc1cccnc1)C(=O)CN(c1ccc(OC)nc1)S(=O)(=O)c1ccccc1C | 87.6% | –
CC1(C)C2CCC1(C)C(OC(=O)C(O)(CC(=O)O)CC(=O)O)C2 (centres undefined) | 97.6% | –
CS(=O)(=O)NCC1CCC(Nc2nc3c(s2)CCSc2ccccc2-3)CC1 (centres undefined) | – | 4.61 µM (active)
CC1(C)CC[C@]2(C(=O)O[C@@H]3O[C@H](CO[C@@H]4O[C@H](CO)[C@@H](O)[C@H](O)[C@H]4O[C@@H]4O[C@H](CO)[C@H](O)[C@H](O)[C@H]4O)[C@@H](O)[C@H](O[C@@H]4O[C@H](CO)[C@@H](O)[C@H](O)[C@H]4O)[C@H]3O)CC[C@]3(C)C(=CCC4[C@@]5(C)CC[C@H](O[C@@H]6OC[C@@H](O)[C@H](O)[C@H]6O)[C@@](C)(C(=O)O)C5CC[C@]43C)[C@@H]2C1 (some centres undefined) | 74.7% [at 9.25 µM] | –
CC/C=C\[C@H](O)[C@H](O)C1=C(C)C(=O)[C@]2(O1)C(=O)N[C@@](O)(C(=O)c1ccccc1)[C@@H]2O | 83.6% [at 17.3 µM] | –
C[C@@]1(C(=O)O)CCC[C@@]2(C)C3=CC[C@H]4C[C@@]3(CC[C@H]12)CC4(O)CO (some centres undefined) | 71.8% | –
